KDM5B inh: Primary screen for KDM5B Histone Demethylases FDH-coupled qHTS; Lysine-specific demethylase 5B (Homo sapiens), Q9UGL1; KDM5B demethylase, FDH-coupled NADH fluorescence (FDH is formaldehyde dehydrogenase); Potency, µM (top dose mostly 57.7 µM), usual class: inhibitors; 220,000 tested, 2.6% active; active means well fitted inhibition curve with a large enough effect; inconclusive means small, poorly fitted or top-dose-only effect; inactive means no such curve, though single readings can be large or run the other way; further: nearly all actives have a fitted effect of over 70% in size
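qHTS format, multiple compound concentrations. Buffer 50 mM HEPES pH 7.5/0.01% Tween-20; 200 nM KDM5BΔAP final; 10 min compound preincubation; substrate-mix levels 12.5 µM peptide, 25 µM α-KG, 0.25 mM NAD⁺; 30 min RT; ΔRFU.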
IP6K1 inhibitor: Primary qHTS assay for small molecule inhibitors of Inositol hexaphosphate kinase 1 (IP6K1) | activity change, % (series mostly up to about 58 µM) | Inositol hexakisphosphate kinase 1 (Homo sapiens), Q92551 | IP6K1 kinase, ADP-Glo luminescence, 2 h; hits give low values | 140,000 tested, 0.81% active; in the data active means activity change below about -25%
Target sequence (Q92551 whole entry, looked up): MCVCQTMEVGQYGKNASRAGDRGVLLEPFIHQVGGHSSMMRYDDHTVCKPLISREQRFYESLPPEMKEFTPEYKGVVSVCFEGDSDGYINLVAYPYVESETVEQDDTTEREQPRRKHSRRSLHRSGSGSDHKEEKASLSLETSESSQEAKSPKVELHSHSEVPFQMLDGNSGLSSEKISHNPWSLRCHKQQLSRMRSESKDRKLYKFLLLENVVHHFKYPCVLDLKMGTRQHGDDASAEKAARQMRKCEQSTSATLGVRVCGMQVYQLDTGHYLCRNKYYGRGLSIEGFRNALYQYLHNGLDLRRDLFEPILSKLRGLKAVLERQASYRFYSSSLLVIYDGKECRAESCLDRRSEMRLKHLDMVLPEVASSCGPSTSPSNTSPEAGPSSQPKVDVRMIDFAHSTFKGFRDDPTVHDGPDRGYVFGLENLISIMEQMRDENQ
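ADP-Glo luminescence measures ADP made by human IP6K1 during a 2 h RT reaction with ATP/IP6 (mix at 1.3 mM/130 uM); top library doses 57.5 and 19.1 uM final.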
Large screens that a line does not name were inactive. Sampled rows, rich in hits. Any-hit rate of the full collection: about 2.8%.

Cc1noc(-c2ccn3c(CNC(=O)c4cccc(F)c4)nnc3c2)n1	KDM5B inh 28.2µM
COc1ccccc1/C=C/c1nc(C#N)c(N2CCN(C)CC2)o1	KDM5B inh inconclusive
COC(=O)c1cccc(CN2C(=O)SC(Nc3ccc(Cl)cc3)C2=O)c1 (stereo not drawn)	KDM5B inh inconclusive
O=C(NC[C@H]1Cn2c(-c3ccc4c(c3)OCO4)cnc2CO1)Nc1ccc(F)cc1	KDM5B inh 28.2µM
CCNC(=O)[C@@H]1C[C@H](N)CN1C(=O)c1ccc(NC(C)=O)cc1C	none
Cc1ccc(-c2cc(N3CCC(CNC(=O)c4ccc[nH]4)CC3)n[nH]2)cc1	KDM5B inh inconclusive
CCc1nn2c(ncc3c(=O)n(CCN4CCOCC4)ccc32)c1-c1ccc(Cl)cc1	none (no result: IP6K1 inhibitor)
COCC(=O)N[C@@H]1CN(Cc2ccccc2)C[C@H]1CN(C)C	none
CC(=O)Nc1ccc(CC(=O)N2CCc3c(nc4cc(-c5ccccc5)[nH]n4c3=O)C2)cc1	KDM5B inh 22µM
COc1ccc(-c2ccc3c(n2)CN(Cc2csc(C)n2)C(=O)CO3)cc1F	KDM5B inh 35µM
O=C(N1CCCC1)C1(CCO)CC12CCOCC2 (stereo not drawn)	none
CC(=O)N1C[C@@H]2CCCN3CCC[C@@H]([C@H]23)[C@H]1CCCC(=O)NCCN(C)C	KDM5B inh 28.2µM
O=C1NC2(CCN([S+](=O)([O-])c3cccc(C(F)(F)F)c3)C2)COc2ccccc21 (stereo not drawn)	none
CN(Cc1ccccc1)C(=O)c1ccc2c(c1)NC(C)(CNCc1ccccc1)CO2 (stereo not drawn)	KDM5B inh inconclusive
CC(C)CC(=O)NCC(=O)N1CCN(c2ccccn2)CC1	KDM5B inh 25µM
CCC1CCCCN1CCCNC(=O)CCc1cc2cc(OC)ccc2[nH]c1=O (stereo not drawn)	KDM5B inh 32µM
COc1ccc(CCNC(=O)CS(=O)Cc2nc(-c3ccc(C)cc3)oc2C)cc1OC (stereo not drawn)	none
CNC(=O)c1cc(C)nc2onc(C3CCN(C(=O)C4CCCC4)C3)c12 (stereo not drawn)	none (no result: KDM5B inh)
CCOc1ccc(NC(=O)c2n[nH]c3ccccc23)cc1S(=O)(=O)N1CCCC1	none (no result: IP6K1 inhibitor)
Cc1ccc(CN(Cc2ccco2)C(=O)c2oc3ccc(C)cc3c2C)cc1	KDM5B inh inconclusive
CCc1cccc(NC(=O)N2CCc3nc4cc(-c5ccc(OC)cc5)[nH]n4c(=O)c3C2)c1	KDM5B inh inconclusive
CCN(c1ccc(OC)cc1)S(=O)(=O)c1cc(-c2cc(C)no2)ccc1C	none (no result: IP6K1 inhibitor)
CC(C)CNC(=O)c1cc(C2CC2)nc2onc(C3CCCN3)c12 (stereo not drawn)	KDM5B inh inconclusive
COc1cc2c(cc1OC)C(C[C@H]1CN(C(=O)Nc3cccc(Cl)c3)CC[C@H]1CC(=O)O)=NCC2	KDM5B inh 32µM
Cc1cccc(NC(=O)N2CCc3nc(-c4ccccc4)[nH]c3C2)c1	none (no result: KDM5B inh)
CC(=O)Nc1cccc(-c2cc3c(ccn3C)c(C(=O)NCc3cccnc3)n2)c1	none
Cc1ccc(NC(=O)C23CC4CC(CC(C4)C2)C3)cc1Cl	none (no result: IP6K1 inhibitor)
O=C(CC[C@H]1NC(=O)c2ccccc2NC1=O)NC1CCN(Cc2ccc(F)cc2)CC1	none
COc1ccccc1-c1nc(-c2nnn3c2COC(c2ccc(C)cc2)C3)no1 (stereo not drawn)	KDM5B inh 12.6µM
CN(CC(=O)NC(=O)NC1CC1)CC(=O)N(C)C	none (no result: IP6K1 inhibitor)
Cc1ncc(C(=O)NCc2cc3n(n2)CCCN(C2CCCCC2)C3)s1	none
CC(=O)Nc1ccc(CN2CCC3(CC2)CC(=O)c2ccccc2O3)cc1	KDM5B inh 22µM
CCNC(=O)c1cccc(NC(=O)/C=C/c2sccc2C)c1	none (no result: IP6K1 inhibitor)
CC(=O)N1CCC2(CC1)C(=O)NN=C2c1ccncc1	none
CC(=O)N1C[C@@H]2CCCN3CCC[C@@H]([C@H]23)[C@H]1CCCC(=O)N1CCN(c2ccc(F)cc2)CC1	none
CCC(=O)NC[C@H]1Cn2c(-c3ccc4c(c3)OCO4)cnc2CO1	KDM5B inh inconclusive
O=C(O)Cn1ccc2cc(OCc3cccc(-c4ccc(F)cc4F)c3)cnc21	KDM5B inh 35.5µM
CN1CCC2(C1)CN(Cc1ccccc1)c1ccc(C(=O)NCC[S+](C)(=O)[O-])cc12 (stereo not drawn)	KDM5B inh 35µM
NC(=O)C(Sc1ncccc1Cl)c1ccccc1 (stereo not drawn)	none (no result: IP6K1 inhibitor)
OC1CCCN(c2ccc(-c3nc(-c4cccc(C(F)(F)F)c4)no3)cn2)C1 (stereo not drawn)	KDM5B inh 35.5µM
CNC(=O)NC(=O)C(C)Sc1ccc(F)cc1 (stereo not drawn)	none (no result: IP6K1 inhibitor)
Cc1cccc(-c2[nH]ncc2CNC(=O)c2cccc(N(C)C)c2)c1	KDM5B inh 28µM
CCn1nccc1C(=O)N1CCCC2(C1)Nc1cccnc1NC2=NCc1ccccc1 (stereo not drawn)	KDM5B inh inconclusive
Cc1nn(-c2ccccc2)c2c1C(C(C)C)N(C1CCN([S+](=O)([O-])c3cccs3)CC1)C2=O (stereo not drawn)	none (no result: KDM5B inh)
O=C1Nc2ccc(-c3ccccc3F)cc2C(=O)N2C[C@@H](NS(=O)(=O)c3ccc(F)cc3)C[C@@H]12	none
Cc1cc(C)cc(C(=O)NCc2nnc3ccc(-c4ccccc4)nn23)c1	KDM5B inh 25.1µM
Cc1ccc(Cl)cc1Nc1ncncc1-c1nc(-c2ccccc2)no1	KDM5B inh 25µM
Cc1ccc(-c2cc(C(=O)N3CCC(c4cc(CC(=O)O)[nH]n4)CC3)n[nH]2)o1	KDM5B inh 25.1µM
COc1cccc(-c2noc(-c3ccc(N4CCCC(CO)C4)nc3)n2)c1OC (stereo not drawn)	KDM5B inh 31.6µM
COc1ccc(-c2cc(C(=O)NC3CC3)c3c(C4CCCN4)nn(C)c3n2)cc1 (stereo not drawn)	KDM5B inh inconclusive
COc1ccccc1Nc1nc(N2CCOCC2)c2cnn(C)c2n1	none (no result: IP6K1 inhibitor)
COc1cccc(-c2cccc(COc3cnc4c(ccn4CC(=O)O)c3)c2)c1F	KDM5B inh 35.5µM
CC(C)CNc1ccc2c(n1)C(C)(C(=O)Nc1ccn(C)n1)CN(Cc1ccccc1)C2 (stereo not drawn)	KDM5B inh inconclusive
CCc1nn2c(ncc3c(=O)n(-c4ncn[nH]4)ccc32)c1-c1ccc(F)cc1	none (no result: IP6K1 inhibitor)
C=CCN(Cc1ccc(F)cc1)C(=O)C(C)Oc1ccccc1OC (stereo not drawn)	none
COc1ccccc1[C@@H]1CN(C(=O)C2CCOCC2)C[C@H]1C(=O)O	none
COc1cc(NC(=O)c2ccc(-c3ncn[nH]3)cc2)ccc1NC(=O)C(C)(C)C	none
Cc1ccc(CN2CCC3(CC2)CCN(Cc2ccco2)CC3CO)s1 (stereo not drawn)	none
COc1ccccc1-c1noc(-c2nnn3c2COC(c2ccc(F)cc2)C3)n1 (stereo not drawn)	KDM5B inh inconclusive
COc1ccc(N(Cc2cc3cc(OC)ccc3[nH]c2=O)C(=O)c2cccc(Cl)c2)cc1	none
CCOc1ccc(C(=O)N2CCCC3(C2)Nc2cccnc2NC3=NC2CCCC2)cc1 (stereo not drawn)	KDM5B inh 31.6µM
CCNC(=O)N1CCCC1c1noc(CCC(=O)N(C)CCOC)n1 (stereo not drawn)	none
C[C@@H](NC(=O)c1cnccn1)c1onc(-c2ccccc2)c1C(=O)O	none
NC(=O)NCC(=O)N1CCC2(CCC(=O)N(Cc3ccccn3)C2)CC1	none
COCCn1c(=O)c2c(n1Cc1ccccc1)CN(Cc1cccnc1OC)CC2	KDM5B inh 35µM
Cc1c(-c2ccccc2)cc(-c2ccccc2)nc1-c1ccccc1	none (no result: IP6K1 inhibitor)
c1ccc(CN2CCNc3cc(-c4ccoc4)ncc3C2)cc1	KDM5B inh inconclusive
Cc1ccc(C)c(N2CCN(S(=O)(=O)c3cnc(N)nc3)CC2)c1	none

Screening data as filed in PubChem BioAssay.
